PLK1 PBD block: inhibitors of human PLK1 polo-box domain binding; Potency, µM, for the others: max response, negative = inhibition, actives largely listed as inhibitors; Plk1 PBD binding of FITC phosphopeptide, fluorescence polarization; AID 720504; hit rate 2.8% among 360,000; note: potency is the fitted concentration of half-maximal effect; series mostly up to about 57 µM; nearly all actives have a fitted effect of over 65% in size
Target sequence (P53350 whole entry, looked up, the tested form may be a part): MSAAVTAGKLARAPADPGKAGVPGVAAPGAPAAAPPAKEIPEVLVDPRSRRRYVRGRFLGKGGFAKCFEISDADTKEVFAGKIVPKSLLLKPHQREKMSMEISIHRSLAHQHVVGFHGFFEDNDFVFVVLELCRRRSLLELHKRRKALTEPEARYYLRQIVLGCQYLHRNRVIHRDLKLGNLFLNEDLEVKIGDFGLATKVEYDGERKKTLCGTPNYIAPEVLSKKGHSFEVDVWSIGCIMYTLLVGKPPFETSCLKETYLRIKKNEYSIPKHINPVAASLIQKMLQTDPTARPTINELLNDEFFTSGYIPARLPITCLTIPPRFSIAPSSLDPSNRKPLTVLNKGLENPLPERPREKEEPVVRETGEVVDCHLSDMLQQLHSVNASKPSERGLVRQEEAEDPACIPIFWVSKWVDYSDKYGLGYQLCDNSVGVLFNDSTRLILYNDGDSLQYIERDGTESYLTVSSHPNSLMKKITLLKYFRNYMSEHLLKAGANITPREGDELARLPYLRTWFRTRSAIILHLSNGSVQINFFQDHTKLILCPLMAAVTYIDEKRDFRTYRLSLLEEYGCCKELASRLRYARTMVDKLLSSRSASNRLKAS
WRN inhibitor: WRN helicase (human) inhibition | Q14191 | WRN helicase unwinding, fluorescent forked duplex, kinetic | Potency, µM (series often up to 114 µM), inactives show at the top dose activity change, negative = inhibition, usual class: inhibitors | hit rate 0.46% among 360,000; note: potency is the fitted concentration of half-maximal effect; nearly all actives have a fitted effect of over 55% in size
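Kinetic fluorescence helicase assay: unwinding of a quenched forked DNA duplex (100 nM final) with 2 mM ATP final raises red fluorescence (525/598 nm). Compounds sat 15 min at room temperature with 20 nM WRN beforehand.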
USP2a inh: blocks human ubiquitin-specific protease USP2a | USP2 core, Ub-CHOP2 coupled fluorogenic reporter, 485/531 | AID 463254 | O75604 | hit rate 0.01% among 330,000 | Potency, µM (top dose mostly 38.3 µM), inactives show at the top dose activity change, negative = inhibition, usual class: inhibitors;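 note: potency is the fitted concentration of half-maximal effect; plate controls were DMSO wells for no effect and full inhibition by NEM control for full effect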
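Deubiquitinase activity read as fluorescence (485/531 nm) after Ub-CHOP2 cleavage activates the enterokinase reporter on its substrate; USP2 core 10nM, Ub-CHOP2 and substrate 25nM each, 30min compound preincubation then 60min RT; data normalized to NEM, curves fitted.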
USP1 inh: inhibitors of human USP1/UAF1 deubiquitinase; O94782; recombinant USP1/UAF1, Ub-Rhodamine cleavage fluorescence; Potency, µM (top dose mostly 57.1 µM), without a hit: at the highest dose activity change, negative = inhibition, usual class: inhibitors; hit rate 0.23% among 390,000; note: potency is the fitted concentration of half-maximal effect; nearly all actives have a fitted effect of over 60% in size
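In this screen, compounds sit with the deubiquitinase complex (1nM) for 15 min at room temperature before Ub-Rho is added at 150nM final. Fluorescence rise is then followed for 6 reads every 60 seconds.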
PI5P4K alpha inh: inhibitors of human PI5P4K alpha | max response, % | PI5P4Kalpha enzyme, ADP-Glo luminescence, 60 min; stronger effect = lower value | hit rate 1.2% among 330,000 | P48426; active = max response of -50% or lower; inconclusive = between -30% and -50%; inactive = -30% or higher; note: value at the top dose of about 77 µM
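Single end-point luminescence (ADP-Glo) quantified ADP from PI5P4Kalpha turnover; ATP 5 microM final, 1 h at RT, 0.1% CHAPS and 0.28 mM EGTA in HEPES pH 7.4.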
Numbers without * were called inactive; i = inactive; ? = inconclusive; . = no result given; [ ] = another dose, or the depositor's remark. Hits are enriched below; roughly 3.3% of the tested compounds scored in any of these assays. Unless noted, calls come from the whole dose curve; as a rule, active = well fitted curve in the direction sought with a large enough effect; inconclusive = small, poorly fitted or top-dose-only effect, or another doubt; inactive = no such curve, though single readings can be large; an effect the other way counts as inactive or inconclusive. Unless noted, % is set by controls: 0 for no effect and ±100 for the full control effect.

SMILES	PLK1 PBD block	WRN inhibitor	USP2a inh	USP1 inh	PI5P4K alpha inh
CC(=O)N1CCc2c(sc3c2c(=O)n(Cc2ccccc2)c(=O)n3Cc2ccccc2Cl)C1	.	.	.	-24%	.
COC(=O)CC(=O)CSc1nc2cc(C(=O)NCC(C)C)ccc2c(=O)n1CCc1ccccc1	.	.	.	-16%	.
C/C(=N\NC(=O)c1cc2ccccc2cc1O)c1ccc2c(c1)OCO2	-8%	-39%	-11%	-2%	-67*
CN1CCN(C2=CC3=CC(=C(C#N)C#N)CCC3CC2)CC1 (centres undefined)	-40%	-6%	?	i[2.29 µM]	2
CCOc1ccccc1CNC(=O)CCCn1nc(C)c2sc3ccccc3c2c1=O	.	.	.	-12%	.
CC(=O)CC1OC(=O)C(Br)=C1NCc1ccccc1 (centres undefined)	27µM*	-17%[57.1 µM]	-1%	-21%	.
CC(C)CC(=O)N1CCC(N2CCN(c3ccccc3)CC2)CC1	30µM*	1%	-1%	-16%	-13
O=c1c2c([nH]c3ccccc13)C(=C1CCCC1)CC2	-13%	50µM*	1%	-24%	-52*
Cc1c(Cl)cccc1NC(=S)NCc1cccn1C	17µM*	-6%	-1%	-6%	4
O=C1C=CC(=O)N1N(c1ccccc1)c1ccccc1	4.7µM*	35µM*	4%	-3%	-28
COCCCNC(=O)C1CCN(c2ncnc3c2nc2n3CCCCC2)CC1	.	.	.	-13%	.
O=C1c2ccccc2-c2onc3c(N4CCN(C5CCCCC5)CC4)cc(NCCO)c1c23	.	.	.	16µM*	.
Cc1cccc(NC(=O)c2sc3nc4n(c(=O)c3c2C)N=C(c2ccc(F)cc2)CS4)c1C	.	.	.	2%	.
COc1cc(/C=N\N=C2/SC(CC(=O)O)C(=O)N2c2ccc(O)cc2)ccc1O (centres undefined)	-1%	-14%	0%	-4%	.
COc1cc(-c2nc(CN3CCCN(C(=O)c4ccco4)CC3)c(C)o2)ccc1F	30µM*	-4%	1%	5%	0
CC(=O)Nc1ccc(S(=O)(=O)NNC(=O)c2cccc(Cl)c2)cc1	24µM*	-11%	0%	-7%	2
CC(=O)N1CCN(C(=S)Nc2ccc(SC(F)F)cc2)CC1	21µM*	0%	2%	-4%	-16
CCN1/C(=C2\C(=O)N(C)C(=S)N2c2ccccc2)C=Cc2ccccc21	-20%	-5%	-10%	-8%	-29
CCOc1c(OC(C)=O)ccc(/C=C2\N=C(SCC)SC2=O)c1[N+](=O)[O-]	30µM*	-4%	-2%	?	?
COC(=O)c1ccc(N2NC(=O)/C(=C/c3ccc(OC)c(OC)c3)C2=O)cc1	21µM*	-24%[11.6 µM]	3%	-11%	-18
CCc1ccc(C2NC(=S)NC3=C2C(=O)CCC3)cc1 (centres undefined)	-14%	2%	5%	-10%	2
CCOc1ccc2c(c1)c1nnc(SCC3CCCO3)nc1n2C (centres undefined)	27µM*	-1%	-1%	-23%	-16
COc1ccc(NC(=O)CSCc2cc(=O)n3cc(C)sc3n2)cc1	30µM*	-3%	1%	-2%	5
CCCn1c(SCC(=O)N2CCCCC2)nnc1C(C)C	11µM*	-29%	0%	3%	-21
COc1cccc(CCC(=O)N(C)C2CCCN(Cc3ccccc3F)C2)c1 (centres undefined)	-14%	12%	1%	3%	4
SMILES	PLK1 PBD block	WRN inhibitor	USP2a inh	USP1 inh	PI5P4K alpha inh
CCc1cccc(NC(=O)CCS(=O)(=O)c2cc3c4c(c2)CCN4C(=O)CC3)c1	.	.	.	-22%	.
CNc1nc(OCC(F)(F)F)nc(N2CCOCC2)n1	6.7µM*	19%	.	-8%	?
S=C(NCCc1ccccc1)Nc1ccccn1	-13%	-1%	0%	-7%	-12
COc1cccc(N2CCN(CC(=O)Nc3ccccc3C(=O)NCCc3ccccc3)CC2)c1	2%	-1%	1%	-21%	-6
Cn1c(=O)c2c(SCC(=O)Nc3ccccc3C(F)(F)F)nc(C3CCCC3)nc2n(C)c1=O	.	.	.	-15%	.
CC1CCN(C(=S)c2ccc([N+](=O)[O-])cc2)CC1	24µM*	-4%	3%	-18%	-18
CN(C)CCNC(=O)CN1C(=O)COc2ccc(S(=O)(=O)N3CCCC3)cc21	.	.	.	-19%	.
COc1ccc(NS(=O)(=O)c2ccc(NC(=O)c3ccccc3)cc2)nn1	15µM*	11%[57.1 µM]	0%	-2%	-14
CCOC(=O)c1ccc(NC(=O)CSc2nccn2-c2ccc(OCC)cc2)cc1	.	.	.	-11%	.
CCOc1ccc(CCNC(=O)c2cccc(-n3c(C)nc4cccnc43)c2)cc1	.	.	.	-31%	.
Cc1cc(/C=C2/C(=O)NN(c3ccccc3)C2=O)c(C)n1-c1cccc(O)c1	-24%	-4%[11.6 µM]	0%	-17%	-56*
CCOCCn1c(SC)nc2c1c(=O)[nH]c(=O)n2C	24µM*	-1%	1%	-1%	-19
COc1ccc(C(=O)NCCc2nc3ccccc3[nH]2)cc1	.	.	.	7%	.
CC1(C)CC(=O)c2cnc(NC(=O)Cc3ccc(Cl)cc3)nc2C1	19µM*	18%	0%	-17%	-25
COc1cccc(NC(=O)CSc2ncc(S(=O)(=O)c3ccccc3)c(=O)[nH]2)c1	27µM*	-3%	-1%	-19%	?
Cc1ccc2[nH]c(=O)c(CN(Cc3cccnc3)Cc3nnnn3CCN3CCOCC3)cc2c1	4.7µM*	4%	2%	-30%	-28
S=c1[nH]nc(-c2cc3c(s2)-c2ccccc2CC3)o1	21µM*	-32%	2%	-9%	-89*
CCOc1ccc(-c2nnc(-c3ccncc3)o2)cc1	27µM*	-2%	0%	-16%	-11
CC(=O)c1c(C)[nH]c(C(=O)OC(C)C(=O)Nc2ccc(C)c(S(=O)(=O)N3CCOCC3)c2)c1C (centres undefined)	-5%	4%	-4%	-13%	2
COc1ccc(CNC(=O)Cn2c(=O)cc(-c3ccccc3)c3c(C)nn(C)c32)cc1	.	.	.	-13%	.
CCOC(=O)c1c(S(=O)(=O)N2CCC(C(=O)N3CCN(c4ccc(F)cc4)CC3)CC2)c(C)n(C)c1C	.	.	.	-28%	.
COCCNC(=O)C/C(C)=N/NC(=O)C(=O)NC1CCCCC1	24µM*	-13%	1%	?	-21
CCOc1ccc(NC(=O)c2cc3cc(C)ccc3n2C)cc1	.	.	.	-25%	.
CCCCn1c(SCC(=O)Nc2ccc(OCC)cc2)nc2ccsc2c1=O	.	.	.	7%	.
COC(=O)c1c(SCC(=O)NC2CCCCC2)[nH]c2ccccc2c1=O	-6%	7%[11.6 µM]	1%	-16%	-68*
CCOC(=O)c1cnc(-n2[nH]c(C)cc2=O)[nH]c1=O	-6%	56µM*	1%	-24%	2
CCOc1ccc(-c2nc(SC(C(C)=O)C(=O)N(C)C)c3c(=O)n(C)c(=O)n(C)c3n2)cc1 (centres undefined)	.	.	.	-30%	.
O=C(Oc1cc(=O)n2ccccc2n1)c1ccccc1	13µM*	41%	0%	-22%	-4
O=C1NC(c2ccc(Cl)c([N+](=O)[O-])c2)Nc2ccccc21 (centres undefined)	-16%	0%	8%	-10%	4

Assay outcomes: PubChem, National Center for Advancing Translational Sciences (NCATS)
